# From PubChem BioAssay AID1540 (National Center for Advancing Translational Sciences (NCATS), 2009)
# “And” between values parts separate entries of the source, which are not always exact repeats. Identical values can stand only once. Inconclusive results are not listed. The source made the active and inactive calls. The call rests on the fitted dose curve; in most records, active means well fitted activation curve with a large enough effect; inconclusive means small, poorly fitted or top-dose-only effect, or effect the other way; inactive means flat fitted curve, though single readings scatter.
# Target: Pyruvate kinase PKM (Homo sapiens) (UniProt P14618)
# Sequence (P14618 whole entry, looked up, canonical isoform): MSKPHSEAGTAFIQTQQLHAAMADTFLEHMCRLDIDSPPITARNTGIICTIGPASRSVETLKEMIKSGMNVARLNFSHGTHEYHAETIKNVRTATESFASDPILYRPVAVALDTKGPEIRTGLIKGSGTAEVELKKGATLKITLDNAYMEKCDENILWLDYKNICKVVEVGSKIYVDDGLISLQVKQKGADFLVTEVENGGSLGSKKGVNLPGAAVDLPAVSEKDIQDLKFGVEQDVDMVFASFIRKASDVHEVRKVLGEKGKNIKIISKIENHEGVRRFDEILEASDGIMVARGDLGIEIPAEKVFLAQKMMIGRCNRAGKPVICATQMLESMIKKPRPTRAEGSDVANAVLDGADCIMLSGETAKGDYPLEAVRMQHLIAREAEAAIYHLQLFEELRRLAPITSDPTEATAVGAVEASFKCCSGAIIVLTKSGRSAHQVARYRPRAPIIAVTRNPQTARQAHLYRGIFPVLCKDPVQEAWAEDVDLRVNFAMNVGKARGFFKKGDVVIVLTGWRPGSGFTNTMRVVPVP
# Assay: Secondary assay for Activators of Human Pyruvate Kinase M2 isoform
# In short: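 Initial rates came from kinetic NADH fluorescence loss read every 30 s for 3–6 min. The LDH-coupled reaction held 10 nM hPK-M2, 0.1 mM PEP, 4.0 mM ADP, 0.2 mM NADH and 1 uM LDH at pH 8.0. Normalized between uninhibited and EC100 activation with fructose-bis-phosphate.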
smiles,measurement,value
O=S(=O)(c1ccc2ccccc2c1)N1CCN(S(=O)(=O)c2c(F)cccc2F)CC1,Potency,8.91 µM (active) and 158 nM (active)
